Among all 320,000 compounds or so, about 1,700 (0.53%) were called active.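 The calls were made as follows: active = inhibition above the campaign mean of all compounds plus 3 SD (cut at about 26% in these data); inactive = the rest.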 The entries come from a sample that favours actives as a whole.

The values below come from PubChem BioAssay AID2130 (The Scripps Research Institute Molecular Screening Center, 2009).

The target in this assay is Protein phosphatase methylesterase 1 (Homo sapiens) (UniProt Q9Y570). As to the kind of experiment: PME-1 inhibitors via competitive probe labeling, primary screen, biochemical, fluorescence polarization, FP-Rh probe, HTS (AID 2130).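 Also: competitive labeling of PME-1 active site by serine hydrolase directed probe; 0% = PME-1 with DMSO and 100% = wells lacking PME-1 enzyme; inhibitors block probe labeling so polarization falls and inhibition rises.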 The note with it: recombinant PME-1, FP-Rh probe fluorescence polarization; at 5.9 µM; hits give high values.
Chain of Protein phosphatase methylesterase 1 (Homo sapiens) (Q9Y570 whole entry, looked up): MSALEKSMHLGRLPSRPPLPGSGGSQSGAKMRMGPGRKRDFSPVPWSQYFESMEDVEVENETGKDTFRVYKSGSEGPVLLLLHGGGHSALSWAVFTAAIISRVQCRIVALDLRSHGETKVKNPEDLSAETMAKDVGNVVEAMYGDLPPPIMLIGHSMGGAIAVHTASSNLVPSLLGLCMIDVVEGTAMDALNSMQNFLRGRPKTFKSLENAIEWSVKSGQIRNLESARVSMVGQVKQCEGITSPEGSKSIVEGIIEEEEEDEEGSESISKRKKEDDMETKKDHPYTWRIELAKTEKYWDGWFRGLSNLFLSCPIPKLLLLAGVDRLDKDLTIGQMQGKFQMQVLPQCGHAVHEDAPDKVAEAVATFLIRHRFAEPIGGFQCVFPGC
Turning to `CC(=O)Nc1cccc(Nc2nc(-c3cccs3)nc3ccccc23)c1`, the inhibition was -31.9% (inactive).

For `COc1ccccc1C1C(C(N)=O)=C(C)Nc2nc(CCCO)nn21` (stereo unspecified), the inhibition was -0.55% (inactive).

On to `COc1ccc(C2Nc3ccccc3C(=O)N2c2ccc(F)cc2)cc1Cn1nnc2ccccc21` (stereo unspecified), for which the inhibition is 30.4% (active).

With `CCOC(=O)N1CCN(C(=O)COCc2cc(-c3ccc4c(c3)OCO4)on2)CC1`, the inhibition was -4.28% (inactive).

As to `CCc1nc2nc(C)c(NS(=O)(=O)c3ccc4c(c3)CCCC4)c(=O)n2[nH]1`, the inhibition is 3.49% (inactive).

Take `O=C(Oc1cccc(N2C(=O)C3C4c5ccccc5C(c5ccccc54)C3C2=O)c1)c1ccco1` (stereo unspecified): the inhibition is 2.64% (inactive).

For the compound `Oc1ccc(N=Cc2sc3ccccc3c2Cl)cc1`, the inhibition is 14.5% (inactive).

As for `CN=C1C=C/C(=N/N=c2\ccn(O)cc2C)C=C1C`, the inhibition was -11% (inactive).

Turning to `O=C(NCc1cccs1)C1CCN(S(=O)(=O)c2ccc(Cl)cc2)CC1`, the inhibition is 49.3% (active).

On to `COc1ccc(NC(C(=O)Nc2cccc(C(C)=O)c2)c2ccccc2)cc1` (stereo unspecified), for which the inhibition was 34.5% (active).

For `O=C(Nc1ccccc1C(=O)N1CCOCC1)c1ccc(Cl)cc1`, the inhibition is -4.46% (inactive).

For `CCc1ccccc1OCC(=O)Nc1ccc(C)c(S(=O)(=O)N2CCCCCC2)c1`, the inhibition was -30.7% (inactive).

For `O=C(Nc1ccc(C(F)(F)F)cc1)c1cccc(-n2cnnn2)c1`, the inhibition is -9.13% (inactive).

Turning to `O=C(Oc1ccc([N+](=O)[O-])cc1)c1ccc(Cl)c(S(=O)(=O)N2CCCCC2)c1`, the inhibition was -1.4% (inactive).

With `Cc1cc(C)c2nc3nc(C)cc(C)c3c(N)c2c1`, the inhibition was -3.32% (inactive).

With `COc1cccc(N2C(=O)CC(N3CCc4ccccc4C3)C2=O)c1` (stereo unspecified), the inhibition was 1.67% (inactive).

For `Cc1ccccc1CCN(CC(=O)NC1CCCCC1)C(=O)c1csnn1`, the inhibition is 3.53% (inactive).

With `O=c1c2ccccc2nc(N/N=C/c2ccccc2)n1O`, the inhibition was -3.42% (inactive).

As for `O=C(CCc1nnc2ccc(NCCCN3CCCC3=O)nn12)NCc1ccccc1Cl`, the inhibition was -0.36% (inactive).

`Cc1cc(C)c(C)c(S(=O)(=O)Nc2ccc(O)cc2)c1C`: the inhibition was 6% (inactive).

Consider `COc1ccc(Cn2nnc3c(=O)[nH]c(C4CCN(C(=O)c5ccccc5Cl)CC4)nc32)cc1`, for which the inhibition is 10.2% (inactive).

In the case of `CC1CCC(CN2CCN=C2N(C)C)CC1` (stereo unspecified), the inhibition was 0.76% (inactive).

`CCOc1ccc(-c2cn(S(=O)(=O)c3cccc4nsnc34)nc2N)cc1`: the inhibition was 2.2% (inactive).

For `CSc1nc2nc(-c3cccc(C(F)(F)F)c3)ccn2n1`, the inhibition was -7.13% (inactive).

Consider `COc1ccc(NS(=O)(=O)c2cc(NC(=O)CC(=O)c3ccc([N+](=O)[O-])cc3)ccc2C)cc1`, for which the inhibition is 27% (active).

In the case of `Cc1ccc(C2C3=C(Nc4[nH]n(-c5ccccc5)c(=O)c42)c2ccccc2C3=O)cc1` (stereo unspecified), the inhibition is 36.4% (active).
